Values without a mark were called inactive. Inconclusive results are not listed. Entries that show only a call come without a potency. Activity calls are given as the source filed them. Unless noted, calls follow the shape of the dose curve; as a rule, active = well fitted curve in the direction sought with a large enough effect in the repeat runs; inconclusive = weak or mixed curves; inactive = no such curve, though single readings can be large; an effect the other way counts as inactive or inconclusive.
Key:
[1] = target: Androgen receptor (Homo sapiens) (UniProt P10275); experiment: qHTS assay to identify small molecule agonists of the androgen receptor (AR) signaling pathway in the presence of an antagonist (AID 1259381; calls by dose curve; also: nearly all actives have a fitted effect of over 15% in size)
Sequence of Androgen receptor (Homo sapiens) (P10275 whole entry, looked up): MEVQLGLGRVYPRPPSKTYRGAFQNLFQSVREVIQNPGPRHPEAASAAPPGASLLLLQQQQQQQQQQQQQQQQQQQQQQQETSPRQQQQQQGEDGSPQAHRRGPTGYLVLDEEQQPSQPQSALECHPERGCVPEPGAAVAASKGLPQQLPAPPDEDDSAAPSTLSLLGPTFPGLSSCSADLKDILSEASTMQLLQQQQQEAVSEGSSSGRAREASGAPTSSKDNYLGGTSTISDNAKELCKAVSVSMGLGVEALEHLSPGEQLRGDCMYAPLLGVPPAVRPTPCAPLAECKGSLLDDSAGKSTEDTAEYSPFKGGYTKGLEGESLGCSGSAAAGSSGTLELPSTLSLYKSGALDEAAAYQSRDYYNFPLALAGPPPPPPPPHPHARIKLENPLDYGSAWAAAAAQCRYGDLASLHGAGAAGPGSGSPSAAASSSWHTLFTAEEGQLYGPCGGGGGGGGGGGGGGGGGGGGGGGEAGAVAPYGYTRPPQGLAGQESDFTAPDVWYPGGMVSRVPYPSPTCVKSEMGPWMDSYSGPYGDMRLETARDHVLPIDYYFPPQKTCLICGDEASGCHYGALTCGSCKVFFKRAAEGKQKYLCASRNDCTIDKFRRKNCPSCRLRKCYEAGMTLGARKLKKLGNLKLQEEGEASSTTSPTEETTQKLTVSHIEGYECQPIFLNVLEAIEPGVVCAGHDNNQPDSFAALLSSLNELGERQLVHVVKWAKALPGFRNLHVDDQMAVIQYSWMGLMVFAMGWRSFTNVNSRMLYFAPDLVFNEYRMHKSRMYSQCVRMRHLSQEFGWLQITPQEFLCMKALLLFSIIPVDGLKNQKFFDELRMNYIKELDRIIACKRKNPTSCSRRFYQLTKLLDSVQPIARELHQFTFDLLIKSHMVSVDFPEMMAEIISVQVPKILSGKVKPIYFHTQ
Method in brief: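 Agonist-mode confirmation screen: human MDA-kb2 cells stably expressing luciferase under an MMTV promoter bearing AR and GR response elements, co-treated with 3.0uM nilutamide (final). Luminescence measured after 16hr compound incubation.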

[2] = qHTS assay to identify small molecule antagonists of the estrogen receptor beta (ER-beta) signaling pathway - cell viability counter screen (AID 1259382);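 also: HEK293T cells carrying ER-beta-UAS-bla reporter stimulated with estradiol; series mostly up to about 92 µM; nearly all actives have a fitted effect of over 55% in size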
Method in brief: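 Cytotoxicity counter screen multiplexed with the beta-lactamase antagonist assay: GripTite HEK293T ER-beta-bla cells were treated 16 hr with test chemicals in the presence of 1nM 17-beta-estradiol, and viability was measured by CellTiter-Glo.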

[3] = target: Estrogen receptor (Homo sapiens) (UniProt P03372); experiment: qHTS assay to identify small molecule agonists of the estrogen receptor alpha (ER-alpha) signaling pathway in the presence of an antagonist (AID 1259383; calls by dose curve; also: top concentration of the series differs between compounds; nearly all actives have a fitted effect of over 15% in size)
Sequence of Estrogen receptor (Homo sapiens) (P03372 whole entry, looked up): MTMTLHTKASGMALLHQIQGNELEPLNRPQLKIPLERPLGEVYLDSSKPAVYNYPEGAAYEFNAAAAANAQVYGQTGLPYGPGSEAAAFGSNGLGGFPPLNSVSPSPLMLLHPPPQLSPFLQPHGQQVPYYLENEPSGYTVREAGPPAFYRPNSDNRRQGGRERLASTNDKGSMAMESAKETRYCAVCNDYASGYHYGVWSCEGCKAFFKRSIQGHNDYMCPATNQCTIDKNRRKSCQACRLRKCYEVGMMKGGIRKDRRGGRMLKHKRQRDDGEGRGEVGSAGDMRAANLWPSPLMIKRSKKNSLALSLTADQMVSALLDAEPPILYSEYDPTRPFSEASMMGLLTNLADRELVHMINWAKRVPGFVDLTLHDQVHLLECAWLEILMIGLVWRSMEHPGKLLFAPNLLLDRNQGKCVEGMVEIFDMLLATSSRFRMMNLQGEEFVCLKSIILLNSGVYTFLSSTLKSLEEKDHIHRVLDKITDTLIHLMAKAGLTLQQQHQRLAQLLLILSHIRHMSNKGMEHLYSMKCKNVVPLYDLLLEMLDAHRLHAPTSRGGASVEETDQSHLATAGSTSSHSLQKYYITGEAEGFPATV
Method in brief: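 Agonist-mode confirmation in the presence of the ER antagonist ICI-182,780 at 10.0nM final. Breast-derived VM7Luc4E2 reporter cells were exposed to compounds for 22hr, and ERE-driven luciferase was quantified by luminescence.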

[4] = qHTS assay to identify small molecule agonists or antagonists of the thyroid stimulating hormone receptor (TSHR) signaling pathway - wild type cell line counter screen (AID 1259384; calls by dose curve)
Method in brief: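 Wild-type HEK293 cells were plated 18 h at 37 C/5% CO2, pin-dosed with compound plus Ro20-1724 medium, held 30 min at room temperature, then given cAMP-d2 and anti-cAMP-cryptate; fluorescence was read after 1 h. Fifteen concentrations, triplicate.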

[5] = target: Thyrotropin receptor (Homo sapiens) (UniProt P16473); experiment: qHTS assay to identify small molecule antagonists of the thyroid stimulating hormone receptor (TSHR) signaling pathway (AID 1259385; calls by dose curve; also: nearly all actives have a fitted effect of over 20% in size)
Sequence of Thyrotropin receptor (Homo sapiens) (P16473 whole entry, looked up): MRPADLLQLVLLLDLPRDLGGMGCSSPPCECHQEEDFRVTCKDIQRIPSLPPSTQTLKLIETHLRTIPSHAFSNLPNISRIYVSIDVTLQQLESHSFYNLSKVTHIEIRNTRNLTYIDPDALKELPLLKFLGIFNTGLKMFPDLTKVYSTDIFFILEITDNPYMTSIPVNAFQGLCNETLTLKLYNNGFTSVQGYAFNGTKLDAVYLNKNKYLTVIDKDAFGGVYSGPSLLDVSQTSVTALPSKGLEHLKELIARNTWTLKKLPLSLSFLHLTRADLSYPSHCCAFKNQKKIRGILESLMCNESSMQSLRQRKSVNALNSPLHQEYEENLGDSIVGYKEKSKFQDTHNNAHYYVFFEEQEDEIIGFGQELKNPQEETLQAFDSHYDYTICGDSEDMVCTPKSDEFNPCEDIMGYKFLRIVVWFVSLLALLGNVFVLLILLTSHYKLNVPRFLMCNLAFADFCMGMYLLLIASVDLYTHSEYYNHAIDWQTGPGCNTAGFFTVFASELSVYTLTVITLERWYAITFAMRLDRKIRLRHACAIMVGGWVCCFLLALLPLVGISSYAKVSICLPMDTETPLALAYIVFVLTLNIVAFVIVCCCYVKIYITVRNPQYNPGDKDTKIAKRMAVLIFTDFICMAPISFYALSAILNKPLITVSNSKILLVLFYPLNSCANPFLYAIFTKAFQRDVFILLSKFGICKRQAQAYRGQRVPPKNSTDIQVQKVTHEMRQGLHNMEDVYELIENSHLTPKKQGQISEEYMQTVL
Method in brief: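 TSHR-HEK293 cells were plated and held 18 h at 37C/5% CO2, then given compound plus Ro20-1724 and stimulated with TSH at 1.5 ng/mL final. After 30 min at room temperature, cAMP was detected with cAMP-d2/anti-cAMP-cryptate (1 h) by fluorescence.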

[6] = qHTS assay to identify small molecule agonists of the estrogen receptor alpha (ER-alpha) signaling pathway in the presence of an antagonist - cell viability counter screen (AID 1259386);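 also: series mostly up to about 92 µM; cells exposed to compounds for 22 h at 37 °C before the viability read; nearly all actives have a fitted effect of over 30% in size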
Method in brief: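 Cytotoxicity was measured in parallel with the ERE-luciferase agonist screen, in the same wells. The cells were VM7Luc4E2, which endogenously express ER-alpha, and treatment was with compounds plus 10.0nM ICI-182,780 for 22hr.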

[7] = target: Progesterone receptor (Homo sapiens) (UniProt P06401); experiment: qHTS assay to identify small molecule agonists of the progesterone receptor (PR) signaling pathway (AID 1346784; calls by dose curve; also: nearly all actives have a fitted effect of over 30% in size; also: potency is read from the fitted curve at half-maximal effect)
Sequence of Progesterone receptor (Homo sapiens) (P06401 whole entry, looked up): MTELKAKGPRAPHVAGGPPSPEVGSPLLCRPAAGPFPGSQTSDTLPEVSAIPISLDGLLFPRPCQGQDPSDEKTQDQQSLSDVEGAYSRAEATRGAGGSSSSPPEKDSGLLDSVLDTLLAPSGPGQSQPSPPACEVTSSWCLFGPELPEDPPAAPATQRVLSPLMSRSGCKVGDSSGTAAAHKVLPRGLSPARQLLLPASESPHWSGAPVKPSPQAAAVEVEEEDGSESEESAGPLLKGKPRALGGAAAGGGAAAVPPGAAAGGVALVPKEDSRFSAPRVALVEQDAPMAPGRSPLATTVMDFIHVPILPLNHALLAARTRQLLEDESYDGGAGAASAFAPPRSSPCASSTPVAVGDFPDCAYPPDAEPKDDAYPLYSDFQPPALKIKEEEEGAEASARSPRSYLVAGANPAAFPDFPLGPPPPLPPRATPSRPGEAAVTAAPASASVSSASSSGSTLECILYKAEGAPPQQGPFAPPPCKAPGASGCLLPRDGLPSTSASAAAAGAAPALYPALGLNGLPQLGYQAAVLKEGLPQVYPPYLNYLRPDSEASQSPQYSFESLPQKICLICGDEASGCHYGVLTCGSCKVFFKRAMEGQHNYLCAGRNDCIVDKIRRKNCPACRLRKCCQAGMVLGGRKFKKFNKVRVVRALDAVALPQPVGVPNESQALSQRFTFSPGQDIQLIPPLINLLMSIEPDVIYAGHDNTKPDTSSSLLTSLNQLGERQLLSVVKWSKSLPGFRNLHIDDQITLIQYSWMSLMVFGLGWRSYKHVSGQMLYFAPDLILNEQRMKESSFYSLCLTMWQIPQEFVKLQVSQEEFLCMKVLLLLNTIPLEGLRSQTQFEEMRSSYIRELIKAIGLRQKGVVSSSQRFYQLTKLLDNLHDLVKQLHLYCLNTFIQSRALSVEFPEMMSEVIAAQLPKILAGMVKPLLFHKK
Method in brief: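 Beta-lactamase reporter read-out: after 16 hr compound treatment at 37C and a further 2 hr at room temperature with LiveBLAzer B/G FRET substrate, fluorescence was measured in PR-UAS-bla HEK 293T cells grown in 2% charcoal-stripped serum.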

[8] = target: Progesterone receptor (Homo sapiens) (UniProt P06401); experiment: qHTS assay to identify small molecule antagonists of the progesterone receptor (PR) signaling pathway (AID 1346795; active = well fitted inhibition curve with a large enough effect in the signal ratio in the repeat runs, not every such curve was filed as active; the % refers to the signal ratio)
Method in brief: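 Read-out is fluorescence from the LiveBLAzer B/G FRET substrate, cleaved by a UAS-controlled beta-lactamase in PR-UAS-bla HEK293T cells after 16 hr exposure to compound plus 1 nM promegestone (final), followed by 2 hr at room temperature.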

[9] = qHTS assay to identify small molecule antagonists of the progesterone receptor (PR) signaling pathway - cell viability counter screen (AID 1346798);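 also: HEK293T PR-UAS-bla cells stimulated with the agonist R5020; series mostly up to about 92 µM; nearly all actives have a fitted effect of over 50% in size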
Method in brief: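 HEK293T PR-UAS-bla, 2% charcoal-stripped FBS; 4 hr pre-plate; cpd + R5020, 16 h 37C; LiveBLAzer read first; then CellTiter-Glo 30 min RT, luminescence.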

[10] = qHTS assay to identify small molecule antagonists of the TGF-beta/Smad signaling pathway - cell viability counter screen (AID 1346824); also: nearly all actives have a fitted effect of over 50% in size
Method in brief: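 SBE-bla HEK 293T cells were plated overnight at 37 C, then given compounds in DMSO plus TGF-beta1 (added as 0.25 ng/mL solution) for 5 hr. After the bla read, CellTiter-Glo was added to the same wells and luminescence read after 30 min at room temperature.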

[11] = qHTS assay to identify small molecule agonists of the TGF-beta/Smad signaling pathway - cell viability counter screen (AID 1346829); also: top concentration of the series differs between compounds; nearly all actives have a fitted effect of over 45% in size
Method in brief: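 HEK 293T SBE-bla line, 5 hr compound exposure at 37 C, multiplexed CellTiter-Glo viability read by luminescence.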

[12] = qHTS assay to identify small molecule agonists of the TGF-beta/Smad signaling pathway (AID 1346859; active = well fitted activation curve with a large enough effect in the signal ratio in the repeat runs, not every such curve was filed as active; the % refers to the signal ratio; also: series mostly up to about 77 µM)
Method in brief: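 SBE-bla HEK 293T, 4,000 cells/well, plated o/n; cpd in DMSO, 5 hr, 37 C/5% CO2; B/G FRET substrate 2 hr RT; ex 405, em 460/530 nm.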

[13] = target: Thyrotropin-releasing hormone receptor (Homo sapiens) (UniProt P34981); experiment: qHTS assay to identify small molecule antagonists of the thyrotropin-releasing hormone receptor (TRHR) signaling pathway (AID 1346877; active = well fitted inhibition curve with a large enough effect in the repeat runs, not every such curve was filed as active; also: series mostly up to about 51 µM)
Sequence of Thyrotropin-releasing hormone receptor (Homo sapiens) (P34981 whole entry, looked up): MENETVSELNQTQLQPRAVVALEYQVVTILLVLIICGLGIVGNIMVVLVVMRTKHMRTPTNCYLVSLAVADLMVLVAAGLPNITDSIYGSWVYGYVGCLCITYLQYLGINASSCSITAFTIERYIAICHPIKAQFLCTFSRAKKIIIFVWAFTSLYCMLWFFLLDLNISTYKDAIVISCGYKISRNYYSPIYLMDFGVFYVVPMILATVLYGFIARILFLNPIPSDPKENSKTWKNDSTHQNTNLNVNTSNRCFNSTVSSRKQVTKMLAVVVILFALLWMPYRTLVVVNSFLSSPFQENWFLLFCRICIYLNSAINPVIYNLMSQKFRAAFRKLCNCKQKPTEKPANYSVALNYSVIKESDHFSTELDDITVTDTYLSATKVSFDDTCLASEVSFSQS
Method in brief: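 Antagonism is measured as suppression of the calcium response to 1 nM TRH in TRHR-HEK293 cells that have been dye-loaded for 2 h at 37 °C after overnight plating. Each compound is tested at 15 concentrations in triplicate.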

[14] = target: Thyrotropin-releasing hormone receptor (Homo sapiens) (UniProt P34981); experiment: qHTS assay to identify small molecule agonists of the thyrotropin-releasing hormone receptor (TRHR) signaling pathway (AID 1346891; calls by dose curve; also: series mostly up to about 58 µM)
Method in brief: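 Intracellular calcium rise, read as fluorescence every second for 3 min, served as the agonist signal in dye-loaded HEK293 cells expressing TRHR; each compound ran at 15 concentrations in triplicate.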

[15] = Human pregnane X receptor (PXR) small molecule agonists, qHTS cell viability counter screen (AID 1346977); also: nearly all actives have a fitted effect of over 50% in size
Method in brief: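 PXR-Luc HepG2, 2,000 cells/well, 5% charcoal-stripped FBS; 5hr settle; cpd 24hr, 37C/5% CO2; CellTiter-Fluor at 23hr, read 1hr later (fluorescence).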

[16] = Caspase-3/7 induction in HepG2 cells by small molecules, qHTS assay (AID 1346978); also: nearly all actives have a fitted effect of over 15% in size
Method in brief: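 Wild-type HepG2 cells (2,000/well) were settled 5 h at 37 C, 5% CO2, then exposed to compounds in DMSO for 17 h. Caspase-3/7 activity was read by luminescence 30 min after adding Caspase-Glo 3/7 reagent at room temperature.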

[17] = Caspase-3/7 induction in CHO-K1 cells by small molecules, qHTS cell viability counter screen (AID 1346979); also: nearly all actives have a fitted effect of over 35% in size
Method in brief: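 Cells (CHO-K1, wild type) are plated at 1,500 per well and incubated 5hr. Test compounds in DMSO are then pinned in, followed by 16hr at 37C and 5% CO2. Viability is read by CellTiter-Fluor fluorescence after 1hr.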

[18] = Caspase-3/7 induction in CHO-K1 cells by small molecules, qHTS assay (AID 1346980); also: nearly all actives have a fitted effect of over 15% in size
Method in brief: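 Wild-type cells were seeded at 1,500 per well and settled 5 hr at 37 C, 5% CO2, then exposed to DMSO-dissolved compounds for 17 hr. Caspase-Glo 3/7 reagent was added, and luminescence was read after 30min at room temperature.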

[19] = Caspase-3/7 induction in HepG2 cells by small molecules, qHTS cell viability counter screen (AID 1346981); also: series mostly up to about 92 µM; nearly all actives have a fitted effect of over 30% in size
Method in brief: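 Cell viability is measured as a cytotoxicity counter screen alongside the Caspase-Glo 3/7 readout in identical wells. Wild-type HepG2 cells are treated with test compounds for 16 hr at 37 C before CellTiter-Fluor addition and a 1-hr incubation.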

[20] = qHTS assay to identify small molecule agonists of the progesterone receptor (PR) signaling pathway - cell viability counter screen (AID 1346799; calls by dose curve; also: nearly all actives have a fitted effect of over 45% in size)
Method in brief: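 Luminescence from CellTiter-Glo, added after the beta-lactamase FRET read in the same wells, gave cytotoxicity in PR-UAS-bla HEK293T cells treated with compounds for 16 hr at 37C.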

Structure (SMILES) | outcome [1] | outcome [2] | outcome [3] | outcome [4] | outcome [5] | Potency [6] | Potency [7] | Potency [8] | Potency [9] | outcome [10] | outcome [11] | outcome [12] | outcome [13] | outcome [14] | Potency [15] | outcome [16] | Potency [17] | outcome [18] | Potency [19] | Potency [20]
COC(OC)C(C)c1ccccc1 (centres undefined) | inactive | inactive | inactive | inactive | inactive | inactive | inactive | inactive | inactive | inactive | inactive | inactive | inactive | inactive | inactive | inactive | inactive | inactive | inactive | –
CC(=O)OC[C@H]1O[C@@H](OC(C)=O)[C@H](OC(C)=O)[C@@H]1OC(C)=O | inactive | inactive | inactive | inactive | inactive | inactive | inactive | inactive | inactive | inactive | inactive | inactive | inactive | inactive | inactive | inactive | inactive | inactive | inactive | inactive
COc1cccc2sc(N)nc12 | inactive | inactive | inactive | inactive | inactive | inactive | 43.5 µM (active) | inactive | inactive | inactive | inactive | inactive | inactive | inactive | inactive | inactive | inactive | inactive | inactive | inactive
CCCOCCOCCOCCO | inactive | inactive | inactive | – | – | inactive | inactive | – | – | inactive | inactive | inactive | inactive | inactive | inactive | inactive | inactive | inactive | inactive | –
O=C(O)c1ccccc1C(=O)OCc1ccccc1 | inactive | inactive | – | inactive | inactive | inactive | inactive | inactive | – | inactive | inactive | inactive | inactive | inactive | inactive | inactive | inactive | inactive | – | inactive
C=CCOCC(O)CCl (centres undefined) | inactive | – | inactive | – | – | inactive | inactive | inactive | – | inactive | inactive | inactive | inactive | inactive | inactive | inactive | inactive | inactive | inactive | inactive
O=C(O)c1ccc(OCCN2CCCCC2)cc1 | inactive | inactive | inactive | inactive | inactive | inactive | – | inactive | inactive | inactive | inactive | inactive | – | – | inactive | inactive | inactive | inactive | inactive | inactive
Cc1nc2ccccc2c(=O)o1 | – | inactive | inactive | inactive | inactive | inactive | inactive | inactive | inactive | inactive | inactive | inactive | – | – | inactive | inactive | inactive | inactive | inactive | inactive
CCS(=O)(=O)CCn1c([N+](=O)[O-])cnc1C | – | inactive | inactive | inactive | inactive | inactive | inactive | inactive | inactive | inactive | inactive | inactive | inactive | inactive | inactive | inactive | inactive | inactive | – | inactive
O=C(COCCOCCOCC(=O)Nc1c(I)cc(I)c(C(=O)O)c1I)Nc1c(I)cc(I)c(C(=O)O)c1I | – | inactive | inactive | inactive | inactive | inactive | inactive | inactive | – | inactive | inactive | inactive | inactive | inactive | inactive | inactive | inactive | inactive | inactive | inactive
Cc1ccccc1C(=O)N1CC/C(=N\OS(=O)(=O)O)c2ccc(Cl)cc21 | – | inactive | inactive | inactive | inactive | inactive | inactive | inactive | – | inactive | inactive | inactive | inactive | inactive | inactive | inactive | inactive | inactive | inactive | inactive
O=C(Oc1ccccc1C(=O)O)c1ccccc1O | – | inactive | inactive | inactive | inactive | inactive | inactive | inactive | inactive | inactive | inactive | inactive | inactive | inactive | inactive | inactive | inactive | inactive | inactive | inactive
N#CCCOCCOCCC#N | – | inactive | inactive | inactive | inactive | inactive | inactive | inactive | – | inactive | inactive | inactive | inactive | inactive | inactive | inactive | inactive | inactive | – | inactive
CCCCCCCC/C=C\CCCCCCCC(=O)OC[C@@H](O)[C@H]1OC[C@H](O)[C@H]1O | – | inactive | inactive | inactive | inactive | inactive | inactive | inactive | inactive | inactive | inactive | inactive | – | – | inactive | inactive | inactive | inactive | – | –
CC(C)(C)c1ccc(C=O)cc1 | – | inactive | inactive | inactive | inactive | inactive | inactive | inactive | inactive | inactive | inactive | inactive | inactive | inactive | inactive | inactive | inactive | inactive | – | inactive

— PubChem BioAssay (Tox21)
